Sampled rows, rich in hits. Any-hit rate of the full collection: about 4.7%.
tim10-1 inh: tim10-1 yeast growth inhibition | S. cerevisiae tim10-1 ts strain growth, BacTiter-Glo, 24 h | inhibition, % at 20 µM | actives 2.2% (n = 330,000) | AID 463190;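 active = inhibition of at least 40%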;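 note: mutant grown at 25 °C; 0% = DMSO wells with yeast and 100% = wells holding no yeast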
SKKanGAS inh: blocks kanamycin growth of S. pyogenes SKKanGAS strain; actives 1.3% (n = 300,000); inhibition, % at 7.5 µM; AID 1662; BacTiter-Glo, 6 h;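 active = mean replicate score, as percent of positive control median, at least 50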;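 note: strain carries kanamycin resistance gene driven by streptokinase promoter and grows in 40 µg/ml kanamycin; loss of luminescence reflects streptokinase promoter inhibition or plain growth inhibition; 0% = median of DMSO wells and 100% = positive control at its reference dose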
Calb FLC: C. albicans growth modulation with fluconazole; C. albicans CaCi-2 (fluconazole-resistant clinical isolate) + fluconazole, Alamar Blue growth, 48 h; growth inhibition, % (no concentration beside the values); actives 0.57% (n = 300,000); AID 1979;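 active = growth inhibition above about 58% in most replicates, limit read from the data, passing the limit was not always enough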;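 note: all wells also contain fluconazole at 8 µg/ml as a sub-toxic cotreatment; 0% = median of DMSO wells and 100% = median of geldanamycin control wells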
tim23-1 inh: growth inhibitors of tim23-1 mutant yeast | S. cerevisiae tim23-1 growth, BacTiter-Glo luminescence, 24 h | inhibition, % at 20 µM | actives 1.3% (n = 330,000);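 active = growth inhibition of the mutant yeast at or above 50%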;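 note: temperature-sensitive mutant grown at 25 °C; plate controls were DMSO-treated mutant yeast for no effect and medium wells lacking yeast for full effect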
PfHsp90 set2: reduces growth (ATP signal) of yeast expressing P. falciparum Hsp90; actives 0.32% (n = 310,000); inhibition, % at 9.4 µM; AID 504621; S. cerevisiae expressing PfHsp90, BacTiter-Glo ATP, 48 h; yeast lacking PDR1 and PDR3 efflux regulators;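 active = every replicate shows inhibition above about 80%, whatever the replicate mean, limit read from the data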;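 note: 0% = DMSO neutral controls and 100% = 20 µM radicicol positive controls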
TIM10 inh: TIM10 yeast growth inhibition; S. cerevisiae TIM10 strain growth, BacTiter-Glo luminescence, 24 h; inhibition, % at 10 µM; actives 1.4% (n = 330,000);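 active = inhibition of 40% or more at the single tested concentration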;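 note: wild-type TIM10 isogenic control strain grown at permissive 25 °C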
tim10-1 conf: confirmation of tim10-1 mutant yeast growth inhibitors; AID 463213; shares compounds with tim10-1 inh; inhibition, % at 20 µM; S. cerevisiae tim10-1 ts strain growth, BacTiter-Glo, 24 h; actives 56% (n = 7,400);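 active = inhibition of yeast growth at or above a set limit in either of two repeat tests at 20 µM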;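 note: tim10-1 mutant grown at permissive 25 °C to find synthetic lethal compounds; 0% = DMSO yeast wells and 100% = medium wells without yeast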
* = called active by the depositor; u = inconclusive; x = no result shown.

SMILES | tim10-1 inh | SKKanGAS inh | Calb FLC | tim23-1 inh | PfHsp90 set2 | TIM10 inh | tim10-1 conf
Cc1ccc(-c2nc(C#N)c(NCc3cccc4c3OCO4)o2)cc1 | 44* | 0 | -7 | 32 | -11 | 19 | 10
COc1ccccc1-c1noc(CCC(=O)Nc2cc(C(F)(F)F)ccc2Cl)n1 | 43* | 5 | 8 | 25 | x | 11 | 22
CCOc1ccc2nc(SC3CC(=O)N(c4cccc(OC)c4)C3=O)sc2c1 (stereo not given) | 42* | -6 | 8 | 42 | 6 | 28 | 37*
COC(=O)C1=C(C)OC(N)=C(C#N)C1c1c(C)nn(-c2ccccc2)c1Cl (stereo not given) | 40* | -1 | 27 | 43 | 17 | 36 | 33*
COc1ccc(Br)c(-c2nnc(CS(=O)(=O)c3ccccc3)o2)c1 | 46* | -3 | u | 48 | 2 | 24 | 39*
COc1ccc(C2(C(=O)N3CCC(n4nc(-c5ccccc5)oc4=O)CC3)CC2)cc1 | 41* | 2 | 14 | 38 | 36 | 14 | 15
CCCCc1ccc(NC(=S)NCc2ccc(OC)cc2)cc1 | 46* | -11 | -27 | 25 | -6 | 34 | -16
CS(=O)(=O)c1ccc(NC(=O)CCN2C(=O)C3CC=CCC3C2=O)cc1 (stereo not given) | -24 | -10 | 10 | -10 | x | 1 | x
N#Cc1cc([N+](=O)[O-])ccc1NC(=O)COC(=O)CCC1CCCCC1 | 45* | -3 | 31 | 33 | x | 17 | 37*
O=C1CC(N2CCCCCC2)C(=O)N1c1ccc(F)cc1 (stereo not given) | 54* | 0 | 2 | 33 | x | 39 | 45*
CN(C)S(=O)(=O)c1cccc(NC(=S)NN=C(Cc2ccccc2)Cc2ccccc2)c1 | 44* | 8 | 69 | 41 | -45 | 22 | 22
O=C(NC1CCCCC1)C(c1ccncc1)N(C(=O)c1csnn1)c1ccccc1F (stereo not given) | -4 | -2 | 4 | 8 | 5 | 2 | x
COc1ccc(S(=O)(=O)N2CCCOC2CNC(=O)C(=O)NCCCN2CCOCC2)cc1 (stereo not given) | 4 | -9 | 3 | -13 | -3 | -5 | x
CCOc1cc(/C=C2\C(=O)N(Cc3ccc(C)cc3)C(C)=C2C(=O)OC)ccc1O | 44* | 3 | -4 | 47 | -11 | 28 | 25
CSCCC(NC(=O)c1ccccc1Br)C(=O)NCC(c1ccco1)N1CCCCC1 (stereo not given) | -17 | -4 | 2 | -14 | -19 | -1 | x
CCC(OC(=O)CNS(=O)(=O)c1ccccc1)C(=O)c1ccccc1 (stereo not given) | 0 | 6 | -3 | 13 | 6 | 10 | x
COc1ccc(N/C(C)=C/C(=S)Nc2ccccc2)cc1 | 41* | -1 | -35 | 26 | 5 | 15 | 15
COc1ccc(S(=O)(=O)N2CCN(C(=O)c3cnc(C)cn3)CC2)cc1 | -11 | -1 | 5 | -7 | 14 | -13 | x
CCOC(=O)C(=O)Nc1nccs1 | 14 | 8 | -4 | 6 | 9 | 11 | x
CCCN(CC(=O)Nc1ccc(F)c(F)c1F)C(=O)CN1C(=O)NC2(CCCCC2)C1=O | x | x | x | x | -2 | x | x
CC(=O)N1CCN(S(=O)(=O)c2ccc3c(c2)CCC(=O)N3)CC1 | -8 | x | x | -15 | 10 | -1 | x
Cc1ccc(-n2ncc3c2CC(C)(C)CC3NC(=O)c2c(C)noc2C)cc1 (stereo not given) | 23 | 16 | 16 | 30 | -12 | 6 | x
O=C1/C(=C/c2ccccc2F)SC(=S)N1CC(=O)N1CCCCC1c1cccnc1 (stereo not given) | 45* | 2 | -14 | 36 | -29 | 24 | 16
CC1CC(C)CN(C(=O)COC(=O)c2ccc([N+](=O)[O-])o2)C1 (stereo not given) | 21 | x | x | 22 | -34 | 25 | x
CC(CCC(=O)O)C1CCC2C3C(O)CC4CC(O)CCC4(C)C3CC(O)C12C (stereo not given) | -11 | 2 | x | 5 | 12 | 19 | x
Cc1ccc(CSCCNC(=O)CSCc2ccc([N+](=O)[O-])cc2)cc1 | 42* | -8 | -7 | 33 | x | 14 | 29
Brc1ccc(-c2csc3ncnc(-n4nnc5ccccc54)c23)cc1 | 45* | 6 | -2 | 49 | -11 | 14 | 32*
Cc1ccc(S(=O)(=O)c2ccc(C)cc2)cc1 | 6 | -1 | 6 | 24 | -12 | 6 | x
